Molecules are shown by their SMILES. This is part of a sample that, as a whole, favours compounds with a hit. Of some 83,000 tested, about 20% had one in any assay.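 48-hour exposure, single concentration, 96-well plates; percent growth endpoint where 0 means no net growth. Active: below 10.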 Unmarked numbers belong to inactive results. Activity calls are given as the source filed them.

Some test systems named below: NCI-H23 lung; NCI-H226 lung; NCI-H322M lung; HOP-62 NSCLC; NCI-H460 lung; HOP-92 NSCLC; NCI-H522 lung; A549/ATCC NSCLC; 786-0 renal; COLO 205 colon.
Holding throughout (assay): NCI-60 one-dose screen, 48 h (100 = growth as untreated, 0 = no growth, -100 = all killed)

In the case of `CC/C(=C(/c1ccc(O)cc1)c1ccc(OCCN(C)C(=O)COCCOCCNC(=O)c2ccc3c(c2)CN([C@@H]2CCC(=O)NC2=O)C3=O)cc1)c1ccccc1`, the growth in the assay on NCI-H23 lung (1 µM) was 99%; in the assay with NCI-H23 lung (10 µM) it was 97%; with NCI-H226 lung (1 µM) it was 89.4%; with NCI-H226 lung (10 µM) it was 65.4%; in the assay with NCI-H322M lung (1 µM), 101%; in the assay on NCI-H322M lung (10 µM) it was 85.2%. Further, the growth in the assay with HOP-62 NSCLC (1 µM) is 93.4%; with HOP-62 NSCLC (10 µM), 81%; in the assay on NCI-H460 lung (1 µM), 111%; in the assay on NCI-H460 lung (10 µM), 114%; with HOP-92 NSCLC (1 µM), 26.9%; in the assay with HOP-92 NSCLC (10 µM), 18.2%. The growth was 91.7% in the assay on NCI-H522 lung (1 µM); 90% in the assay with NCI-H522 lung (10 µM); 89.4% in the assay on A549/ATCC NSCLC (1 µM); 85.3% in the assay with A549/ATCC NSCLC (10 µM); 94% with 786-0 renal (1 µM); 96.7% in the assay on 786-0 renal (10 µM). Further, the results for the growth in the assay with COLO 205 colon (1 µM) and in the assay with COLO 205 colon (10 µM) were 91.3% and 79.3%, respectively.

For `COc1ccc(S(=O)(=O)Nc2ccc(-c3ccc4c(c3)NC(=O)/C4=C\c3ccc[nH]3)cc2)cc1OC`, the growth was -25.1% (active) with NCI-H23 lung (10 µM unless noted); -37.8% (active) in the assay on NCI-H226 lung (10 µM unless noted); 31.6% in the assay with NCI-H322M lung (10 µM unless noted); 0.497% (active) with HOP-62 NSCLC (10 µM unless noted); -52.5% (active) in the assay with NCI-H460 lung (10 µM unless noted); 5.85% (active) with HOP-92 NSCLC (10 µM unless noted). Also, the growth in the assay with NCI-H522 lung (10 µM unless noted) is 2.96% (active); in the assay with A549/ATCC NSCLC (10 µM unless noted) it was -25.8% (active); in the assay with 786-0 renal (10 µM unless noted), -9.09% (active); in the assay with COLO 205 colon (10 µM unless noted) it was 39.8%.

As to `CC/C(=C(\c1ccc(O)cc1)c1ccc(OCCN(C)C(=O)COCCNC(=O)Cc2ccc3c(c2)CN([C@@H]2CCC(=O)NC2=O)C3=O)cc1)c1ccccc1`, the growth in the assay on NCI-H23 lung (1 µM) was 102%; in the assay on NCI-H23 lung (10 µM) it was 86.6%; in the assay with NCI-H226 lung (1 µM), 77.4%; in the assay on NCI-H226 lung (10 µM) it was 6.46% (active); with NCI-H322M lung (1 µM), 77.5%; in the assay on NCI-H322M lung (10 µM), 37.9%. Further, the growth with NCI-H460 lung (1 µM) is 124%; in the assay with NCI-H460 lung (10 µM) it was 106%; with HOP-92 NSCLC (1 µM) it was 8.46% (active); in the assay with HOP-92 NSCLC (10 µM), -0.223% (active); in the assay with NCI-H522 lung (1 µM), 92.2%; in the assay with NCI-H522 lung (10 µM), 95.3%. Besides, the growth with A549/ATCC NSCLC (1 µM) is 95.7%; with A549/ATCC NSCLC (10 µM), 75.2%; with 786-0 renal (1 µM), 94%; in the assay on 786-0 renal (10 µM) it was 90.6%; in the assay with COLO 205 colon (1 µM) it was 72.2%; with COLO 205 colon (10 µM) it was 33.8%.

As for `O=C(c1ccc(Cl)cc1)C1[C@H](c2ccccc2Cl)[C@@H](c2ccccc2)NC12C(=O)Nc1ccc(Br)cc12` (stereo partly specified), the growth with NCI-H23 lung (10 µM unless noted) is -80.5% (active); in the assay with NCI-H226 lung (10 µM unless noted) it was -89.1% (active); in the assay on NCI-H322M lung (10 µM unless noted) it was -47.3% (active); in the assay on HOP-62 NSCLC (10 µM unless noted), -88% (active); in the assay with NCI-H460 lung (10 µM unless noted), -78.8% (active); in the assay on HOP-92 NSCLC (10 µM unless noted) it was -84.3% (active). Further, the growth in the assay with NCI-H522 lung (10 µM unless noted) is -73.4% (active); in the assay with A549/ATCC NSCLC (10 µM unless noted), -41.7% (active); in the assay with 786-0 renal (10 µM unless noted), -67% (active); with COLO 205 colon (10 µM unless noted), -83.3% (active).

On to `CC/C(=C(\c1ccc(O)cc1)c1ccc(OCCNC)cc1)c1ccccc1`, for which the growth was 98.9% in the assay with NCI-H23 lung (1 µM); 96.5% in the assay with NCI-H23 lung (10 µM); 85.9% in the assay on NCI-H226 lung (1 µM); 74.7% with NCI-H226 lung (10 µM); 100% in the assay with NCI-H322M lung (1 µM); 102% in the assay with NCI-H322M lung (10 µM). For the same compound, the growth in the assay with NCI-H460 lung (1 µM) is 118%; with NCI-H460 lung (10 µM), 69.2%; in the assay on HOP-92 NSCLC (1 µM), 80.2%; in the assay with HOP-92 NSCLC (10 µM) it was 65.1%; in the assay on NCI-H522 lung (1 µM), 87.9%; with NCI-H522 lung (10 µM) it was 93%. Moreover, the growth with A549/ATCC NSCLC (1 µM) was 93.9%; in the assay with A549/ATCC NSCLC (10 µM), 88.2%; in the assay on 786-0 renal (1 µM) it was 89.7%; in the assay with 786-0 renal (10 µM), 76.7%; in the assay with COLO 205 colon (1 µM), 116%; in the assay with COLO 205 colon (10 µM), 91%.

Turning to `O=C(CSc1nnc(-c2ccc(-c3nc4ccccc4[nH]3)cc2)o1)Nc1ccccc1`, the growth in the assay on NCI-H23 lung (10 µM unless noted) is 63.1%; in the assay on NCI-H226 lung (10 µM unless noted) it was 76.1%; in the assay with NCI-H322M lung (10 µM unless noted) it was 84.4%; with HOP-62 NSCLC (10 µM unless noted) it was 63.2%; in the assay with NCI-H460 lung (10 µM unless noted) it was 12%; with HOP-92 NSCLC (10 µM unless noted) it was 54.1%. In addition, the growth in the assay with NCI-H522 lung (10 µM unless noted) was 78%; in the assay with A549/ATCC NSCLC (10 µM unless noted), 51.8%; in the assay on 786-0 renal (10 µM unless noted), 22%; in the assay with COLO 205 colon (10 µM unless noted), 118%.

Consider `N/C(=N\c1nc2ccc([N+](=O)[O-])cc2s1)NC(=O)Nc1ccccc1Cl`, for which the growth in the assay with NCI-H23 lung (10 µM unless noted) is 44.6%; in the assay with NCI-H226 lung (10 µM unless noted), 23.7%; in the assay with NCI-H322M lung (10 µM unless noted), 61.7%; in the assay on HOP-62 NSCLC (10 µM unless noted), 51.3%; in the assay on NCI-H460 lung (10 µM unless noted) it was 11.3%; with HOP-92 NSCLC (10 µM unless noted) it was 17.2%. The growth with NCI-H522 lung (10 µM unless noted) is 5.69% (active); in the assay on A549/ATCC NSCLC (10 µM unless noted) it was 9.92% (active); in the assay with 786-0 renal (10 µM unless noted) it was -32% (active); with COLO 205 colon (10 µM unless noted) it was 49.3%.

With `Cc1ccc2c(c1)nc(-c1ccccc1)n2CC(=O)N=Nc1c(O)[nH]c2ccc(Cl)cc12`, the growth is -66% (active) in the assay with NCI-H23 lung (10 µM unless noted); -53.5% (active) in the assay on NCI-H226 lung (10 µM unless noted); -53.8% (active) in the assay on NCI-H322M lung (10 µM unless noted); -79.7% (active) in the assay on HOP-62 NSCLC (10 µM unless noted); -68.9% (active) in the assay with NCI-H460 lung (10 µM unless noted); -74.2% (active) in the assay on HOP-92 NSCLC (10 µM unless noted). For the same compound, the growth was -75% (active) in the assay with NCI-H522 lung (10 µM unless noted), -18.7% (active) in the assay with A549/ATCC NSCLC (10 µM unless noted), -92% (active) with 786-0 renal (10 µM unless noted) and -87.6% (active) in the assay on COLO 205 colon (10 µM unless noted).

On to `O=C(Nc1nc2ccc([N+](=O)[O-])cc2s1)Nc1ccc(Cl)cc1Cl`, for which the growth in the assay on NCI-H23 lung (10 µM unless noted) is 18.2%; with NCI-H226 lung (10 µM unless noted), 61.1%; in the assay with NCI-H322M lung (10 µM unless noted) it was 72.2%; in the assay on HOP-62 NSCLC (10 µM unless noted) it was 39.8%; with NCI-H460 lung (10 µM unless noted), 27.6%; in the assay on HOP-92 NSCLC (10 µM unless noted), 29.1%. For the same compound, the growth with NCI-H522 lung (10 µM unless noted) was 20.3%; in the assay on A549/ATCC NSCLC (10 µM unless noted), 55.8%; in the assay on 786-0 renal (10 µM unless noted), 19.6%; with COLO 205 colon (10 µM unless noted), 74.7%.

Regarding `Cc1cc(C(NC(=O)CCCCCNc2cccc3c2C(=O)N(C2CCC(=O)CC2=O)C3=O)c2cccc(N(C)C)c2)c(O)c2ncccc12` (stereo unspecified), the growth is 24% with NCI-H23 lung (10 µM unless noted); -1.45% (active) in the assay on NCI-H226 lung (10 µM unless noted); 13.7% in the assay with NCI-H322M lung (10 µM unless noted); -22.6% (active) in the assay with HOP-62 NSCLC (10 µM unless noted); 5.72% (active) in the assay with NCI-H460 lung (10 µM unless noted); -10.4% (active) in the assay on HOP-92 NSCLC (10 µM unless noted). In addition, the growth in the assay on NCI-H522 lung (10 µM unless noted) is 13%; with A549/ATCC NSCLC (10 µM unless noted) it was 11.7%; in the assay on 786-0 renal (10 µM unless noted), 2.23% (active); with COLO 205 colon (10 µM unless noted) it was 7.54% (active).

As to `Cn1cc(-c2cc(N)n3nc(-c4c[nH]c5ccccc45)cc3n2)c2cc(F)ccc21`, the growth is 44.7% in the assay on NCI-H23 lung (10 µM unless noted); 91.4% with NCI-H226 lung (10 µM unless noted); 65.1% in the assay on NCI-H322M lung (10 µM unless noted); -22.1% (active) with HOP-62 NSCLC (10 µM unless noted); -23.9% (active) in the assay with NCI-H460 lung (10 µM unless noted); 31.3% with HOP-92 NSCLC (10 µM unless noted). Further, the growth in the assay with NCI-H522 lung (10 µM unless noted) was -61.8% (active); with A549/ATCC NSCLC (10 µM unless noted), 13.7%; with 786-0 renal (10 µM unless noted), -2.12% (active); in the assay on COLO 205 colon (10 µM unless noted), -47.4% (active).

Source of the values: PubChem BioAssay (NCI).
